MazEF act: activators of E. coli MazEF toxin-antitoxin RNase, primary screen, biochemical, fluorescence, uHTS. FAM/BHQ RNA-DNA oligo cleavage fluorescence, 5 h. activation, % at 20 µM. Endoribonuclease toxin MazF (Escherichia coli (strain K12)), P0AE70. 350,000 tested, 0.32% active; in the data active means activation above about 50%
BoNT-A LC inh2: BoNT/A light chain protease inhibitors, primary screen, biochemical, flow cytometry, MLPCN library; multiplex microsphere protease substrate cleavage; AID 588499, 2011; 360,000 tested, 0.17% active; inhibition, % at 10 µM; Botulinum neurotoxin type A light chain protease (Clostridium botulinum A str. ATCC 3502); further: plate controls were buffer without enzyme for full effect and enzyme alone for no effect
Autofluor counter: counter-screen for toxin protease inhibitors: compound fluorescence; compound autofluorescence counterscreen, microsphere flow cytometry; active compounds read high; fluorescence intensity (concentration not given with the values); 360,000 tested, 3.1% active; in the data active means fluorescence intensity above about 16000; inconclusive means no clear call, values can overlap the other calls
BH1578 lux ind: inducers of Vibrio cholerae quorum light production without autoinducers, primary screen, BH1578 luxS cqsA deficient, single point; V. cholerae BH1578 lux reporter, luminescence, 6 h; activation, % at 18.7 µM; 350,000 tested, 0.16% active; AID 588436, 2011; in the data active means activation mostly above about 9.7%, no sharp cut-off; inconclusive means no clear call, values can overlap the other calls; inactive means mostly below about 3.7%
Anthrax LF prot: Bacillus anthracis LF protease inhibitors, primary screen, biochemical, multiplex microsphere, MLPCN library; Lethal factor (Bacillus anthracis), P15917; multiplex microsphere protease cleavage assay; inhibition, % at 10 µM; 360,000 tested, 0.12% active; AID 588501, 2011; further: plate controls were buffer without enzyme for full effect and enzyme alone for no effect
BoNT-F LC inh: BoNT/F light chain protease inhibitors, primary screen, biochemical, flow cytometry, MLPCN library; Botulinum neurotoxin type F light chain protease (Clostridium botulinum); Multiplex microsphere protease cleavage assay; inhibition, % at 10 µM; 360,000 tested, 0.22% active; in the data active means inhibition above about 35%, passing the limit was not always enough; inconclusive means no clear call, values can overlap the other calls; further: plate controls were buffer without enzyme for full effect and enzyme alone for no effect
Numbers without * were called inactive; i = inactive; ? = inconclusive; . = no result shown. Hits are enriched below; roughly 3.9% of the tested compounds scored in any of these assays. Unless noted, no stated cut-off is given here; in the data, active means inhibition above about 30%; inconclusive means no clear call, values can overlap the other calls; inactive means below that.

SMILES	MazEF act	BoNT-A LC inh2	Autofluor counter	BH1578 lux ind	Anthrax LF prot	BoNT-F LC inh
O=C(Nc1cccc(-c2nc3ccccc3[nH]2)c1)c1cccc(NC(=O)c2ccco2)c1	65.8*	0.2	12389	2.9	-0.7	-13.5
CC(CC(=O)N1CCN(S(=O)(=O)c2ccc(Cl)cc2)CC1)n1cncn1 (stereo not given)	11.1	2.3	3336	-0.8	14.7	12.2
C/C(=N\OCC(=O)N/N=C/c1ccccc1O)c1cccs1	4.3	1.0	6260	33.3*	-5.6	-5.5
CCn1cc(C(=O)NCCN(C)CCc2ccccc2)c(=O)c2cc(S(=O)(=O)N(C)C)ccc21	-15.0	-1.1	22712*	-2.2	-2.2	-2.8
O=C(NCCN1CCN(c2ccccc2)CC1)c1ccc2c(c1)[nH]c(=S)n1c3ccccc3nc21	-6.5	0.0	3861	0.4	-2.0	-2.6
Cc1ccc(NC(=O)C2(C)Cc3ccccc3C(=O)O2)cc1 (stereo not given)	0.4	-0.3	2063	-0.2	-0.7	2.3
CC(C)NC(=O)CCNS(=O)(=O)c1ccc(Br)cc1	-5.8	-2.6	24137*	i	-1.0	-2.8
Cc1nn(-c2ccccc2)c(C)c1/C=N/NC(=O)c1cc(-c2ccc(Cl)s2)[nH]n1	-15.2	-4.4	17595*	i	-4.8	-9.6
Cc1cc(C(=O)CSc2nc3ccccc3[nH]2)c(C)n1CC1CCCO1 (stereo not given)	-4.0	-7.9	17964*	i	-4.8	-10.3
CN(C)CCCN1C(=O)C2CCc3[nH]c4ccccc4c3C2C1=O (stereo not given)	21.4	-0.7	3133	-0.2	-4.2	-4.8
CCOC(=O)c1nn(-c2ccc(C)c(C)c2)cc1O	7.2	-1.1	23047*	-1.4	0.9	-1.2
Cc1ccc(S(=O)(=O)N2CCN(C(=O)CC(C)C)CC2)cc1	-9.5	-0.1	4590	i	-4.2	-3.3
COc1ccc(C)cc1N(CC(=O)N1CCCC1)S(C)(=O)=O	2.2	-1.2	3853	-0.9	-9.5	4.6
C/C=C/C(=O)OCC(=O)Nc1c(Cl)cccc1Cl	10.0	-1.8	16870*	-5.3	-1.4	-2.6
C#CCOC(=O)c1ccccc1C(=O)N(CC)CC	-1.0	?	17452*	-0.2	0.4	-6.8
Cc1ccc(OCC(=O)N(Cc2ccc(N(C)C)cc2)C2CCS(=O)(=O)C2)cc1 (stereo not given)	18.5	-0.3	4320	2.0	-2.8	10.2
CS(=O)(=O)Nc1ccc(C(=O)N2CCN(c3ccccc3)CC2)cc1	7.8	1.8	22316*	-0.2	-5.5	4.7
Cn1cc([C@@H]2C[C@H]3CN(Cc4cccc(Cl)c4)C(=O)[C@]34CCCN24)c2ccccc21	-20.2	9.9	17603*	.	4.1	-20.0
CCOC(=O)c1c(C)[nH]c(C(=O)CN2CCOCC2)c1C	-11.5	0.3	23350*	i	-1.7	-2.5
CC1(C)Cc2c(C#N)c(NCCN3CCOCC3)nc(-c3ccco3)c2CO1	7.0	2.4	21315*	i	-6.1	1.2
CCOC(=O)N1CCN(C(=O)CSCC(=O)Nc2nc(-c3ccc4c(c3)OCO4)cs2)CC1	-2.0	2.1	19205*	i	-6.1	1.5
CCOc1ccccc1N(C(=O)c1snc(C(N)=O)c1N)C(C(=O)NCCC(C)C)c1ccco1 (stereo not given)	0.6	1.0	9436	-0.2	1.1	6.1
COc1cc(/C=C2/SC(=S)N(CC(=O)NC(C)(C)C)C2=O)cc(OC)c1OC	-95.7	31.3*	6534	-2.4	27.3	27.9
O=C(O)CCCC(=O)Nc1cccc([N+](=O)[O-])c1	8.0	0.1	7559	-0.1	-6.9	1.0
